Compound activity (PubChem BioAssay)
Shown are actives, neighbours in structure and some others; about 1.1% of the full set was active somewhere.
HTR5A ag – HTR5A agonism, opioid heterodimer counter-screen; P47898; HTR5A agonist assay, luminescence, cell-based; activation, % at 9.3 µM; actives 0.61% (n = 340,000); in the data active means activation mostly above about 9.5%, no sharp cut-off; inactive means mostly below about 7.6%;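 further: 0% = cells with vehicle only and 100% = reference agonist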
MOR-DOR ag – agonists of human mu-delta opioid receptor heterodimerization | cells, OPRM1-OPRD1 heterodimerization, luminescence | activation, % at 9.3 µM | actives 0.3% (n = 340,000); in the data active means activation above about 18%;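 further: 0% = vehicle-treated cells and 100% = reference agonist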
Target sequence (P35372 whole entry, looked up): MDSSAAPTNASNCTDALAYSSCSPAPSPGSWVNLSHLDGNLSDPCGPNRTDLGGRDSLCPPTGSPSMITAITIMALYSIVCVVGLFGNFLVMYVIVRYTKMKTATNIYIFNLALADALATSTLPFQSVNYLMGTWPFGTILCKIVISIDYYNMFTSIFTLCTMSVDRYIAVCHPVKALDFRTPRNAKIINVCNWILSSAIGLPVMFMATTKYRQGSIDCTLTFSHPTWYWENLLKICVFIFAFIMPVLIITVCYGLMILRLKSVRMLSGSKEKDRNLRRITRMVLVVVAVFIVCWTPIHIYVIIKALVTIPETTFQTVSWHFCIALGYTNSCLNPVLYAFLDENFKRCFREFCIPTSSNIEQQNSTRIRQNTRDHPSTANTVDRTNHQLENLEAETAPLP
Target sequence (P41143 whole entry, looked up): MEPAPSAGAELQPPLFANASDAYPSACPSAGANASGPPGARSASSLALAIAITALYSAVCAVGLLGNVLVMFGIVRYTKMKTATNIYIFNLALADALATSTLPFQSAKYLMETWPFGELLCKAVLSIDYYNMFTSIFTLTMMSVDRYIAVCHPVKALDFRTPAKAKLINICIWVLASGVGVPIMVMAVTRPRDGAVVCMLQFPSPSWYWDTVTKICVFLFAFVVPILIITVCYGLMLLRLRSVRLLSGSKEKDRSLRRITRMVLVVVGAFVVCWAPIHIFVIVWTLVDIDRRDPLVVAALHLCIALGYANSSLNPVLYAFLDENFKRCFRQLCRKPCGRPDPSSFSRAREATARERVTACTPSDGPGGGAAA
OPRM1-OPRD1 inv – inverse agonist of human OPRM1-OPRD1 heterodimerization. P35372+P41143. cell-based MOR-DOR heterodimer luminescence, inverse agonism. inhibition, % at 9.3 µM. actives 0.21% (n = 340,000). AID 504357; in the data active means inhibition above about 22%, passing the limit was not always enough;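 further: 0% = cells with DMSO and 100% = wells without cells with DMSO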
HTR5A inv ag – HTR5A inverse agonism, opioid heterodimer counter-screen; inhibition, % at 9.3 µM; actives 0.083% (n = 340,000); HTR5A cell line, luminescence; AID 504634; in the data active means inhibition mostly above about 23%, no sharp cut-off; inactive means mostly below about 18%;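 further: 0% = cells with DMSO and 100% = no-cell wells with DMSO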
Numbers without * were called inactive; i = inactive; + = active, no number.

SMILES	HTR5A ag	MOR-DOR ag	OPRM1-OPRD1 inv	HTR5A inv ag
Cc1ccc(NC(=O)CSc2ncccn2)cc1S(=O)(=O)N1CCOCC1	-8	0	2	20
c1ccc(-c2ccc(CN3C[C@@H]4C(c5ccccc5)C5(c6cccnc6)CC4(C5)[C@H]3c3ccccc3)cc2)cc1 (stereo partly drawn)	3	0	-2	-22
CCCc1nnc(SCC(=O)N2CCOCC2)n1Cc1ccco1	9.6*	3	-17	0
CC(CNC(=O)C(C)C)NC(=O)C(C)C (stereo not drawn)	3	-2	10	-12
COc1ccc(N(C(=O)c2cccnc2)S(=O)(=O)c2ccc3c4c(cccc24)C(=O)N3C)cc1	-6	-3	14	5
O=C(CNC(=O)c1ccco1)NCC(=O)OCC(=O)c1ccc(Cl)c([N+](=O)[O-])c1	-10	-18	94*	43*
O=C(O)CCC(=O)N1CN2CN(C(=O)CCC(=O)O)CC([N+](=O)[O-])(C2)C1	-4	0	-1	12
Cc1c(C(=O)OC2CCCC2)[nH]c2c1C(=O)CC(c1ccco1)C2 (stereo not drawn)	10*	1	-6	-28
CC(C)N(CC(N)=O)C(=O)c1sc2cc(F)ccc2c1Cl	13*	1	-3	-22
O=S(=O)(NN=C1CCCCCC1)c1ccccc1	13*	0	1	-28
CN(C)CCCN(C(=O)c1ccc(S(=O)(=O)N(C)C2CCCCC2)cc1)c1nc2ccc(Br)cc2s1	-1	11	-59	7
O=C(NC1CCCCC1)NC1(C(=O)NCCCN2CCOCC2)CCCCC1	11*	-2	11	-4
C=C(C)Cn1c(CCNC(=O)C(C)(C)C)nc2ccccc21	10*	-1	5	-4
CCCNC(=O)Cn1nc(C)n2c(cc3cc(F)ccc32)c1=O	4	-3	14	-14
O=c1[nH]c2cc3c(cc2cc1CN(Cc1ccco1)C(=S)NCCCN1CCOCC1)OCCO3	-1	-1	8	4
O=C(C(c1ccccc1)c1ccccc1)N(Cc1ccco1)C1CCS(=O)(=O)C1 (stereo not drawn)	0	-1	4	1
O=C(/C=C/c1cccs1)Nc1ccncc1	-6	-1	7	15
CC(C)C[C@H](NC(=O)c1nc[nH]c1C(=O)NC1CCN(C(=O)OC(C)(C)C)CC1)C(=O)OCc1ccccc1	12*	17	-95	-38
Cc1ccc(-n2cc(CNC(C)Cn3cncn3)c(-c3ccc(F)cc3)n2)cc1 (stereo not drawn)	-1	-1	6	3
S=c1nc2ccccc2c2nc(-c3ccccc3)[nH]n12	9.2*	-1	5	-6
Cc1cccc(NC(=O)CNC(=O)COC(=O)c2ccc(C(C)(C)C)cc2)c1C	7	10	-39	12
COc1ccc(OC)c(C2C(C(C)=O)=C(O)C(=O)N2CCc2ccc(OC)c(OC)c2)c1 (stereo not drawn)	0	-1	6	12
CCc1cccc(OCCCCNCCO)c1	3	-2	10	-3
O=C(CCCn1c(=O)[nH]c2cc(Cl)ccc2c1=O)NC1CCCCCCC1	3	-1	4	9
Cc1nn(C(=O)c2ccco2)c(C)c1Sc1ccccc1	11*	1	-4	10
SMILES	HTR5A ag	MOR-DOR ag	OPRM1-OPRD1 inv	HTR5A inv ag
O=c1[nH]c2cc([N+](=O)[O-])ccc2c2ccccc12	2	5	-27	-8
COC(=O)C1=C(C)N(CC2CC2)C(=NCc2cccc(C(F)(F)F)c2)N[C@H]1c1ccccc1	6	4	-24	11
COc1ccc(N(CC(=O)NCCSc2ccccn2)S(=O)(=O)c2ccc(C)cc2)cc1OC	14*	-3	14	-9
CC(NC(=O)c1ccc(F)cc1)c1ccccc1 (stereo not drawn)	10*	-1	8	-9
CN1/C(=C\C(=O)COc2ccc3c(c2)OCO3)C(C)(C)c2ccccc21	14*	3	-18	18
CC(C)c1ccc(OCC(=O)NNC(=S)NC(=O)c2cccs2)c(Br)c1	12*	-3	16	1
CCS(=O)(=O)N1Cc2ccccc2CC1C(=O)N(C)CC(=O)Nc1cccc(F)c1 (stereo not drawn)	9.9*	-1	6	12
Cc1cc(-c2ccccc2)nc(N/N=C/c2cccnc2)n1	11*	0	0	-27
Cc1sc(-c2ccncc2)nc1OC(=O)c1ccc(F)cc1F	9.8*	1	-7	-26
CC(=O)c1cccc(NC(=O)c2cc(-c3ccc(F)cc3)on2)c1	10*	0	3	7
CCOC(=O)[C@@H](C)NS(=O)(=O)N(Cc1ccccc1)[C@H](C(=O)OC)C(C)C	5	-2	9	-14
CC(=O)CSc1nnc(C(F)(F)F)n1C	-2	-2	11	10
